From PubChem BioAssay AID1209 (Sanford-Burnham Center for Chemical Genomics, 2008) come the findings set out here.

Values joined by “and” are separate entries in the source; they are usually repeats but may differ in a detail not shown here. Equal values may be shown once. In all, about 190,000 compounds went through this assay and about 810 (0.43%) were called active. This is one part of a sample in which actives are shown more often than they occur. Unmarked numbers belong to inactive results. No stated cut-off is given here; in the data, active means inhibition above about 50%; inactive means the rest.

In the assay the target is Mannose-6-phosphate isomerase (Homo sapiens) (UniProt P34949). Put plainly: inhibitors of human PMI, primary screen, biochemical, fluorescence intensity, coupled assay (AID 1209).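 Further: plate controls were DMSO vehicle for no effect and wells lacking substrate for full effect.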 The note with it: purified PMI enzyme, at 20 µM, active compounds read high.
Sequence of Mannose-6-phosphate isomerase (Homo sapiens) (P34949 whole entry, looked up): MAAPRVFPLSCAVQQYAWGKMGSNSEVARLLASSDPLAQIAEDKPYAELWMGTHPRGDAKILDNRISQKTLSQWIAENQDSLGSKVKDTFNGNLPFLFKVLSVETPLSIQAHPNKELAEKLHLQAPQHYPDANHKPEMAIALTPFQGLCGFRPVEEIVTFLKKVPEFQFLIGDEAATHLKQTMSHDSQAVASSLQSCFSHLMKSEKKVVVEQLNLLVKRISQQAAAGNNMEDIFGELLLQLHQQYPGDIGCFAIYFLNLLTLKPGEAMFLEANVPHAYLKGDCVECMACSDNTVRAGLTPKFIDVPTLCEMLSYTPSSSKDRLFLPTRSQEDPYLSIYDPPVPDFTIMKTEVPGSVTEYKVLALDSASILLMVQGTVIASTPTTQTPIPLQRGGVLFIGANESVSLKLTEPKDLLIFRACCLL
Take `Cc1cccc(Nc2c([N+](=O)[O-])c(=O)n(C)c3ccccc23)c1`: the inhibition is 2.7%.
Regarding `Cc1ccc(C)n1-c1cccc(S(=O)(=O)N2CCOCC2)c1`, the inhibition was -13.2%.
For `O=C(COC(=O)c1ccc(Br)cc1)NCc1ccc(F)cc1`, the inhibition was -1.2%.
On to `CCOC(=O)c1cc(-c2ccccc2)sc1NC(=O)c1ccc(OC)cc1`, for which the inhibition was 68.2% (active).
Then `COc1ccc(Cn2c(C)c(C)c(C#N)c2NC(=O)Nc2cccc(C)c2)cc1`, with -1.9%; and `COc1ccc(CC(=O)OCC(=O)Nc2cccnc2Cl)cc1OC`, with -1.9%; and `CCOC(=O)C1CCCN(C(=O)c2ccc(Cl)c(S(=O)(=O)N3CCCCCC3)c2)C1` (stereo unspecified), with -22.1%.
On to `Clc1ccc(OCc2nnc(-c3ccccc3Br)o2)c(Cl)c1`, for which the inhibition is -0.9%.
As to `O=C(CCNc1ccc(Cc2ccncc2)cc1)c1cccc([N+](=O)[O-])c1`, the inhibition is 43.5%.
With `C=CCNC(=O)c1cc(C(=O)C(C)c2ncc(C(F)(F)F)cc2Cl)c[nH]1` (stereo unspecified), the inhibition is 0.9%.
Then `CN(C)c1cc(N/N=C/c2ccc(Cl)cc2)nc(N(C)C)n1`, with 67.4% (active); and `COC(=O)Cc1c(C(=O)OC)nnn1-c1cccc(C(F)(F)F)c1`, with 75.8% (active).
As for `CCN(CC)c1ccc(/C=N/N2CCOCC2)c(O)c1`, the inhibition is 19.6%.
Consider `CC(C)(C)C1CCc2c(C(=O)NNC(=O)CCCC(=O)O)csc2C1` (stereo unspecified), for which the inhibition was -6.1%.
Then `CCOC(=O)C(NC(=O)CC)(Nc1ccc(S(=O)(=O)Nc2ncccn2)cc1)C(F)(F)F` (stereo unspecified), with 0.5%.
With `COc1ccc(NS(=O)(=O)c2ccc(N3CCCC3)c(NC(=S)Nc3cccc(C)c3C)c2)cc1` the figure was 78.9% (active); with `COc1ccc(N(C(=O)CCl)C(C(=O)NCCc2ccccc2)c2cccs2)cc1Cl` (stereo unspecified), -8.6%.
Regarding `CCOC(=O)C1=C(C)NC(SC(C)=O)=NC1c1ccc(OC(C)=O)c(OC)c1` (stereo unspecified), the inhibition is 17.5%.
In the case of `N#C/C(=C\c1cccc(NC(=O)c2ccccc2Cl)c1)C(=O)NCCc1ccccc1`, the inhibition is 10.1%.
Take `Cc1cc2c(cc1C)N(C(=O)CSc1nncn1C)C(C)(C)c1ssc(=S)c1-2`: the inhibition was 10.4%.
`O=C(NC1CCCCCC1)C(=S)N1CCOCC1`: the inhibition is 61.8% (active).
Take `CN(/N=C/c1ccc(Br)o1)C1=NS(=O)(=O)c2ccccc21`: the inhibition is -7.5%.
Then `CC(C)(C)c1nc(SCC(=O)N2CC(=O)Nc3ccccc32)c2ccccc2n1`, with 3.4%; and `CC(C)CCn1c(=O)c(C(=O)N/N=C/c2cccc(F)c2)c(O)c2ccccc21`, with -3.7%.
Consider `O=C(Cc1c[nH]c2ccccc12)N1CCN(c2ccccc2)CC1`, for which the inhibition was -10.2%.
Regarding `COc1cc(NC(=S)Nc2cccnc2)cc(OC)c1`, the inhibition is 55.4% (active).
Turning to `c1cc2nnnn2nc1N1CCCCC1`, the inhibition was -6.5%.
On to `Cc1nn(-c2ccccn2)c2c1-c1nc(N)ncc1CC2`, for which the inhibition was 4.1%.
In the case of `Nn1c(COc2ccc(Cl)cc2)nc2ccccc2c1=O`, the inhibition was -0.6%.
For the compound `CC(C)Oc1ccc2c(=O)c(-c3ccccc3)coc2c1`, the inhibition was 0.6% and 7.3%.
Consider `COC(=O)Cn1c(=O)n(CCc2ccccc2)c(=O)c2c3c(sc21)CCCC3`, for which the inhibition is 23%.
Regarding `CC1CCc2c(sc(NC(=O)COC(=O)C3CCCO3)c2C#N)C1` (stereo unspecified), the inhibition was -3.7%.
As for `CCOc1cc(CNC)ccc1OCC(=O)NC(C)(C)C`, the inhibition was -7.3%.
Turning to `CCc1ccccc1NC(=O)N1CCC(NC(=O)C(Cc2ccccc2)NC(C)=O)CC1` (stereo unspecified), the inhibition is -12.4%.
On to `COc1cc(OC)cc(C(=O)NC(=S)Nc2cccnc2)c1`, for which the inhibition was 13.1%.
In the case of `CC(NC(=O)c1ccc(C(F)(F)F)cc1)C(c1ccccc1)N1CCOCC1` (stereo unspecified), the inhibition is -8.2%.
As to `Oc1c(C=Nc2cccc3nsnc23)ccc2ccccc12`, the inhibition was 70.7% (active).
Take `Cc1cc(/C=C(\C#N)C(N)=O)c(C)n1-c1ccc(N2CCOCC2)c([N+](=O)[O-])c1`: the inhibition was 3.6%.
For the compound `O=C(CSCc1ccc(Cl)cc1)Nc1ccc(S(=O)(=O)N2CCOCC2)cc1`, the inhibition is 11.5%.
Consider `CC(=O)c1cn(CCCCCCCn2cc(C(C)=O)c(=O)[nH]c2=O)c(=O)[nH]c1=O`, for which the inhibition is 1.5%.
Take `O=c1c(-c2ccc(O)cc2)coc2cc(OC3OC(CO)C(O)C(O)C3O)ccc12` (stereo unspecified): the inhibition is -7.2%.
Then `CCCOC(=O)c1ccc(Nc2nc(C)cc(=O)[nH]2)cc1`, with 1.7%.
In the case of `CCN(C(=S)Nc1ccc(Oc2ccccc2)cc1)c1ccccc1`, the inhibition was 3.3%.
As to `O=C(NCCN1CCOCC1)c1cc2cc([N+](=O)[O-])ccc2s1`, the inhibition is 5.6%.
With `CCOc1c(Cl)cc(CNC(C)(C)CC(C)(C)C)cc1OC`, the inhibition was 4.6%.
Regarding `Cc1ccc(OC(=O)c2cccc(C(=O)Oc3ccc(C)cn3)n2)nc1`, the inhibition was 51.5% (active).
With `COc1ccc(OCc2n[nH]c(=S)n2N)cc1`, the inhibition is 80.7% (active).
`CCOC(=O)C1CCN(C(=O)CC(C)c2ccccc2)CC1` (stereo unspecified): the inhibition was -0.6%.
With `C=CC[n+]1ccc(/C=C2\C=Cc3cc(C)ccc3N2CC)c2ccccc21` the figure was 64.5% (active).
Consider `CO[C@H]1C=CO[C@@]2(C)Oc3c(C)c(O)c4c(O)c(c(C=NN5CCN(C)CC5)c(O)c4c3C2=O)NC(=O)C(C)=CC=C[C@H](C)[C@H](O)[C@@H](C)[C@@H](O)[C@@H](C)[C@H](OC(C)=O)[C@@H]1C`, for which the inhibition was 7%.
For the compound `CSc1ccccc1NC(=O)CN(C)Cc1ccc(Br)cc1`, the inhibition is 16%.
As for `CC[n+]1c(/C=C/Nc2ccccc2)oc2ccccc21`, the inhibition is 1.7%.
For the compound `COCc1cc(C)nc(N2CCNCC2)c1C#N`, the inhibition was -0.4%.
In the case of `O=C(NC1CC1)c1sc2cc([N+](=O)[O-])ccc2c1Cl`, the inhibition is 1.4%.
Then `O=c1[nH]c2cc3c(cc2cc1CN(CCCO)C(=S)NCc1ccco1)OCO3`, with 11.2%; and `COC(=O)c1ccc(C2C(Oc3ccc(OC)cc3)C(=O)N2CCc2ccc(OC)c(OC)c2)cc1` (stereo unspecified), with 52% (active).
Regarding `O=C(NCCc1c[nH]c2ccccc12)c1cccc(S(=O)(=O)Nc2ccccc2Cl)c1`, the inhibition is 20.2%.
With `CCOC(=O)Cc1csc(NC(=O)CC)n1` the figure was -9.9%; with `N#CCCn1cc(/C=N/NC(N)=S)c(-c2ccc(-c3ccccc3)cc2)n1`, 21.7%; with `COc1ccc(C(=O)c2coc(-c3ccccc3C(=O)O)c2C(=O)O)cc1`, -8.2%.
Turning to `CCNC(=O)CC1SC(=Nc2ccc(C)cc2)NC1=O` (stereo unspecified), the inhibition is -4.7%.
Regarding `Cc1ccc(C)c(N2C(=N)S/C(=C\c3ccc(-c4ccccc4C(=O)O)o3)C2=O)c1`, the inhibition was 18.5%.
Consider `COC(=O)CCCNc1ncccc1[N+](=O)[O-]`, for which the inhibition is -0.5%.
With `CC(=O)N1C(C)(C)CC(=NOS(=O)(=O)c2ccccc2)CC1(C)C`, the inhibition is -17.4%.
As to `CCN(C(=O)c1cn(CC)c(=O)c2cc(OC)c(OC)cc12)c1ccccc1C`, the inhibition was 5.3%.
In the case of `O=[N+]([O-])c1ccc(Cc2ccncc2)cc1`, the inhibition is 1.8%.
Turning to `CCOc1ccccc1N1CCN(c2nc(N)c(C#N)c(CC#N)c2C#N)CC1`, the inhibition is 12.6%.
As to `CCOC(=O)c1sc(NS(=O)(=O)c2ccc(C)cc2)nc1C`, the inhibition is 5.9%.
With `CCOC(=O)C(C)n1cnc2c(nnn2-c2cccc(Cl)c2)c1=O` (stereo unspecified) the figure was -9.6%; with `COc1ccccc1NS(=O)(=O)c1cccc(C(=O)NN=C2CCCCCC2)c1`, -1.7%; with `Cc1cc(C)c(S(=O)(=O)Nc2ccc(O)c(Sc3ncn[nH]3)c2)c(C)c1`, 6.8%.
As to `COc1ccc(S(=O)(=O)NCCSCc2ccco2)cc1`, the inhibition is 8.5%.
Take `CCc1ccccc1NC1c2ccccc2C(=O)N1c1cc(C)ccn1` (stereo unspecified): the inhibition is -2.8%.
Regarding `CC(=O)Oc1ccc2c(=O)c(N3C(=O)c4ccccc4C3=O)c(C)oc2c1C`, the inhibition is 14.5%.
Regarding `CC1CCCN(C(=S)SCC(=O)c2cc(Br)cc(Br)c2O)C1` (stereo unspecified), the inhibition is 66.4% (active).
Then `Cc1ccc(CN2CCN(/N=C/c3cccnc3)CC2)cc1`, with 17.9%; and `COc1ccc(/C=N/NC(=O)c2ccc(N)cc2)cc1Cn1cc([N+](=O)[O-])cn1`, with 2.9%; and `CCOc1ccccc1N(C(=O)c1ccco1)C(C(=O)NC1CCCC1)c1cccnc1` (stereo unspecified), with 5.1%.
For `CNC(=O)c1nn(-c2ccc(Cl)cc2)ccc1=O`, the inhibition is 6.2%.
`CN(C)CCN(Cc1cc2cc3c(cc2[nH]c1=O)OCO3)C(=S)NCc1ccco1`: the inhibition was 9.6%.
For the compound `O=C(NCc1ccc2c(c1)OCO2)c1ccc(N2CCCCCC2)c([N+](=O)[O-])c1`, the inhibition was 10.1%.
Regarding `O=c1[nH]c2ccccc2n2cnnc12`, the inhibition was -5.1%.
For the compound `Cc1cccc(N=C2NC(=O)c3cc([N+](=O)[O-])ccc32)c1`, the inhibition is -1.4%.
As to `Cc1ccc2sc(C)[n+](CCCS(=O)(=O)[O-])c2c1`, the inhibition was -3%.
For `O=C(c1ccc(F)cc1)c1c[nH]c(C(=O)NCCCN2CCOCC2)c1`, the inhibition was 4.5%.
On to `CC(=O)C1=C(c2ccc(Br)cc2)C(=O)c2ccccc2C1=O`, for which the inhibition is 80.3% (active).
Consider `Cc1c(Cc2ccc3c(c2)OCO3)sc(NC(=O)c2cccc3ccccc23)c1C(N)=O`, for which the inhibition is 56.7% (active).
With `O=C(c1cc2nc(-c3ccco3)cc(C(F)(F)F)n2n1)N1CCCCCC1` the figure was -12.3%.
`Brc1cccc(-c2n[nH]c(-c3ccccc3)n2)c1`: the inhibition is 18.9%.
With `COc1cc2c(cc1OC)C1=C(C#N)CN(CC(=O)O)CN1CC2` the figure was 70.5% (active).
Regarding `Cc1cc(C)c(Nc2cc(S(=O)(=O)O)c(N)c3c2C(=O)c2ccccc2C3=O)c(C)c1`, the inhibition is 91.5% (active).
In the case of `N#Cc1c(N2CCCC(O)C2)nc(N)c2c(N)nc3c(c12)CC(=O)N3C12CC3CC(CC(C3)C1)C2` (stereo unspecified), the inhibition was 64.7% (active).
`O=c1cc(-c2ccc(O)c(O)c2)oc2cc(O)c(C3OC(CO)C(O)C(O)C3O)c(O)c12` (stereo unspecified): the inhibition is 45.4%.
Take `NS(=O)(=O)c1ccc(NC(=S)NCc2ccc(Cl)cc2)cc1`: the inhibition is 58.1% (active).
Take `CCCCn1c(-c2ccco2)n[nH]c1=S`: the inhibition is 5.8%.
Then `COC(=O)c1cccc(NC(=O)CCc2cc(OC)c(OC)c(OC)c2)c1`, with -5.4%.

The term inhibition denotes the change of the read-out against control, counted positive when it falls.
